CtBP-E1A inh: qHTS Assay for Inhibitors of the CtBP/E1A Interaction; AlphaScreen GST-E1A/His-CtBP binding, 1536-well; active compounds read low; activity change, % (test concentration not listed); hit rate 0.49% among 340,000; AID 651724, 2012; in the data active means activity change below about -65%; inconclusive means mostly about -30% to -63%
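Homogeneous bead-based format: GST-tagged E1A captured on glutathione donor beads, His-tagged CtBP on nickel acceptor beads; compounds precede bead addition by 2 h at 37 °C.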
TDP1 cell CPT: qHTS for Inhibitors of human tyrosyl-DNA phosphodiesterase 1 (TDP1): qHTS in cells in presence of CPT | chicken DT40 Tdp1-/-;hTDP1 cells + 20 nM CPT, ATP luminescence, 48 h | Potency, µM (top dose mostly 46.2 µM), actives largely listed as inhibitors | hit rate 12% among 420,000; further: nearly all actives have a fitted effect of over 55% in size
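Chicken DT40 Tdp1-/- cells stably complemented with human TDP1 were seeded at 400 cells/well in medium containing 20 nM camptothecin, exposed to pin-transferred compounds, and grown at 37 °C for at least 48 hr. Viability was read as ATP luminescence.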
Six1-Eya2 inh: qHTS Assay for Inhibitors of the Six1/Eya2 Interaction. AlphaScreen GST-Six1/His-Eya2 binding, biochemical; active compounds read low. activity change, % (no concentration beside the values). hit rate 0.56% among 360,000. AID 651725, 2012; in the data active means activity change below about -65%; inconclusive means mostly about -30% to -63%
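Compounds are tested against tagged Six1 and Eya2 proteins bridged by glutathione donor and nickel acceptor beads; after a one-hour incubation at 37 °C without light, AlphaScreen emission is recorded.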
IL1B secr inh: qHTS for Inhibitors of Inflammasome Signaling: IL-1-beta AlphaLISA Primary Screen; THP-1 LPS/ATP IL-1B secretion, AlphaLISA, 16 h; active compounds read low; activity change, % at 57.5 µM; hit rate 4.7% among 360,000; AID 743279, 2014; in the data active means activity change below about -50%; inconclusive means mostly about -30% to -49%
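Secreted IL-1B measured by AlphaLISA bead assay after 16 h compound exposure of THP-1 cells; compounds (final up to 57.5 uM) added 1 h before LPS (250 ng/mL) and ATP (1.25 mM) stimulation; lower signal means less secretion.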
DT40 TDP1 no CPT: qHTS for Inhibitors of human tyrosyl-DNA phosphodiesterase 1 (TDP1): qHTS in cells in absence of CPT. AID 686978, 2013. Potency, µM (series often up to 46.2 µM), hits mostly inhibitors. DT40 Tdp1-/- hTDP1 cells, no CPT, ATP luminescence, 48 h. hit rate 15% among 420,000; further: nearly all actives have a fitted effect of over 55% in size
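A cellular qHTS used chicken DT40 cells lacking endogenous Tdp1 but carrying stably transfected human TDP1. Compounds were applied without camptothecin, and cell growth kinetics were judged by ATP-dependent luminescence after ≥48 hr.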
TDP1 block: qHTS Assay for Inhibitors of Tyrosyl-DNA Phosphodiesterase (TDP1) | AID 485290, 2010 | recombinant TDP1, AlphaScreen DNA substrate cleavage | Tyrosyl-DNA phosphodiesterase 1 (Homo sapiens), Q9NUW8 | hit rate 0.28% among 350,000 | Potency, µM (top dose mostly 130 µM), hits mostly inhibitors; further: nearly all actives have a fitted effect of over 40% in size
Target sequence (Q9NUW8 whole entry, looked up): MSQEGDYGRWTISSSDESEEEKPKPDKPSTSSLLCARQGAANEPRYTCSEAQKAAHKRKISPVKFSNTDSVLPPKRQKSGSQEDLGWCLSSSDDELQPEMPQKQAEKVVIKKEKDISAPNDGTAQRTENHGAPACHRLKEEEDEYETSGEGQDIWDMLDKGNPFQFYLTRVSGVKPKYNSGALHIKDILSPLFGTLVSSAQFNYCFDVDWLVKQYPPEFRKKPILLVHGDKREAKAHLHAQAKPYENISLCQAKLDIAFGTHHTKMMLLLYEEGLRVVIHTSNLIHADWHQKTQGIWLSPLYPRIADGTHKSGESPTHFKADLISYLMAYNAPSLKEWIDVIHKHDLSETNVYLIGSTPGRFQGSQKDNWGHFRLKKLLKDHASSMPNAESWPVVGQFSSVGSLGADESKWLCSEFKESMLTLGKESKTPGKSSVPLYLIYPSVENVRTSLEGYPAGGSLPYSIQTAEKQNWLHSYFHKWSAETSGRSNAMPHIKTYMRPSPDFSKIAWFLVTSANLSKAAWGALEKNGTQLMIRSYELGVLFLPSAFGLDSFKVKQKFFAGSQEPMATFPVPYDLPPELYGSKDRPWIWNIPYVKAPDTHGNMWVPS
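Tdp1 1 nM final; 15 min RT w/ cpd; substrate 15 nM, 5 min; beads 10 ug/ml, 10 min; AlphaScreen read. Neg ctrl: no enzyme.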
Numbers stand for hits; n = inactive; u = inconclusive; x = no result shown; [ ] = another dose, or the depositor's remark. A selection: hits, their analogues and other compounds. The true share with any hit is near 18%. Unless noted, the call rests on the fitted dose curve; in most records, active means well fitted curve in the direction sought with a large enough effect; inconclusive means small, poorly fitted or top-dose-only effect, or another doubt; inactive means no such curve, though single readings can be large; an effect the other way counts as inactive or inconclusive.

SMILES	CtBP-E1A inh	TDP1 cell CPT	Six1-Eya2 inh	IL1B secr inh	DT40 TDP1 no CPT	TDP1 block
COC(=O)c1ccc2[nH]cc(CCO)c2c1	n	n	n	n	n	x
CC1=C(C(=O)Nc2ccccc2C)C(c2ccco2)n2ncnc2N1 (centres undefined)	x	n	x	x	n	n
COc1cc2c(c(OC)c1OC)-c1ccc(OC)c(=O)cc1[C@@H](N(C)CC#CCO)CC2	n	0.21µM	n	n	0.18µM	x
COc1ccc(OC)c(CNC(=O)C2CCCN(C(=O)N(C)C)C2)c1 (centres undefined)	n	n	n	n	n	n
O=c1[nH][nH]cc1C=Nc1cc(Cl)ccc1O	x	21µM	n	n	u	n
CC(C)CCNC(=O)Cc1ccc(NC(=O)N2CCCCc3ccccc32)cc1	x	n	x	x	u	n
CNc1ccc(Br)cc(C(=O)/C=C/c2ccc(Cl)cc2Cl)c1=O	n	4.61µM	n	-91.1	18.4µM	n
Cc1ccc(F)cc1NS(=O)(=O)c1ccc(Cl)s1	n	n	n	n	u	n
Cc1[nH]c(=O)[nH]c(=O)c1S(=O)(=O)N1CCN(c2cccc(Cl)c2)CC1	n	n	n	n	n	n
COCCn1c(SCC(=O)Nc2cccc(C(=O)OC)c2)nc2ccccc2c1=O	n	20.6µM	n	n	u	n
FC(F)(F)Oc1ccc(NC(=S)Nc2ccccc2N2CCOCC2)cc1	n	u	n	n	16µM	n
O=C(O)c1ccc(N2C(=O)/C(=C/C=C/c3ccccc3)SC2=S)cc1	n	n	n	n	n	n
CCNC(=O)NC(=O)CSc1nnc(-c2c[nH]c3ccccc23)o1	u	u	n	n	u	n[0.0935 µM]
CCOP(=O)(OCC)/C(C#N)=C/c1c[nH]c2ccccc12	x	u	n	n	u	n
Cc1ccc(NS(=O)(=O)c2ccc(-c3cnc(C4CC4)o3)cc2)cc1N(C)C	x	1µM	x	x	0.73µM	n
CC1(C)CC(=O)C=C(NC2CCCCCCC2)C1	n	n	n	n	n	n
O=C(O)c1cc2c(ncc3c(=O)n(-c4ccccc4)[nH]c32)s1	-68.4	u	-74.8	n	n	x
CCOC(=O)C1CCCN(C(=O)c2cccc(NC(=O)c3nsc4ccccc34)c2)C1 (centres undefined)	x	21µM	x	x	21µM	n
Cn1c(N)c(C(=O)COC(=O)c2cc(C(F)(F)F)nc3ccccc23)c(=O)n(C)c1=O	x	x	x	x	x	n
CC1CN(S(=O)(=O)c2cccc(C(=O)N(C)C3CCCCC3)c2)CC(C)O1 (centres undefined)	n	18.4µM	n	n	10.3µM	x
NNc1nc2sc3c(c2c(=O)n1-c1ccccc1)CCCC3	n	18µM	n	n	u	n
CC(C)=C1SC(N2CCN(c3cccc(Cl)c3)CC2)=NC1=O	n	u	n	-59	u	n
COC(=O)c1c(-c2ccc(Br)cc2)csc1NC(=O)Cc1ccc(OC)c(OC)c1	n	u	n	n	10µM	n
Cc1nnc(NC(=O)CSc2nc3[nH]ncc3c(=O)[nH]2)s1	x	u	n	n	15µM	n
CCN(CC)CCCNc1ncnc2ccccc12	n	n	n	n	n	n
SMILES	CtBP-E1A inh	TDP1 cell CPT	Six1-Eya2 inh	IL1B secr inh	DT40 TDP1 no CPT	TDP1 block
CCCn1c(C)cc(C(=O)COc2ccc(-c3nnco3)cc2)c1C	n	4.6µM	n	x	7.3µM	n
Cc1ccc(OCc2nnc(SCC(=O)C(C)(C)C)n2Cc2ccco2)cc1	n	u	n	n	16.4µM	n
Clc1ccccc1NN(Cc1ccccn1)c1ccccc1Cl	n	u	n	n	23µM	x
CCn1nc(C)c(CNC(=O)C2CCC(=O)N(CCc3ccc(Cl)cc3)C2)c1C (centres undefined)	n	n	n	n	n	n
COc1ccc(N(C)C(=O)c2ccc3nc(-c4ccccc4)c(-c4ccccc4)nc3c2)cc1	n	u	n	n	18.4µM	n
Cc1ccc2[nH]c3c(c2c1)CCc1cn[nH]c1-3	n	u	n	n	23.1µM	n
O=[N+]([O-])c1nn(-c2ccc(Cl)cc2)n(O)c1=NCc1cccnc1	n	8.2µM	n	n	10µM	n
Cc1ccc(NC(=S)C2=C(O)c3sccc3N(C)S2(=O)=O)cc1	n	u	n	n	u	n
CCOc1ccccc1C(=O)NC(C(=O)N(C)Cc1ccc2c(c1)OCO2)C(C)C (centres undefined)	n	18.4µM	n	n	u	n
CO/N=C/C(=N\Nc1ccc(C)cc1)C(=O)c1ccc(OC)cc1	n	4.1µM	n	n	3.3µM	n
CCCCNc1ncnc2c1cnn2-c1ccccc1	n	2.31µM	n	n	2.59µM	n
O=C(CCN1C(=O)c2ccccc2C1=O)N1CCCCCC1	n	n	n	n	n	n
CS(=O)(=O)N1CCN(c2nc(-c3cccs3)nc3ccccc23)CC1	x	16µM	x	x	11µM	n
O=C(Nc1ccc([N+](=O)[O-])cc1)C1C(c2ccccc2)=C1c1ccccc1	n	u	n	n	n	n
Cc1c(Cl)cccc1NC(=O)CNC(=O)c1cn(-c2ccccc2)nc1-c1cccnc1	n	u	n	n	u	n
COc1ccccc1CNc1nc(NCc2cccs2)nc2ccsc12	n	u	n	n	16.4µM	x
CCc1ccccc1OCc1nc2ccc(S(=O)(=O)N3CCOCC3)cc2[nH]1	n	23µM	n	n	u	n
O=C1CCCN1CCCNc1ccc2nnc(CCC(=O)N3CCN(c4ccc(F)cc4)CC3)n2n1	n	n	n	u	n	n
COC(=O)C1=CN(c2ccc(F)cc2)C=C(C(=O)OC)C1c1cccc([N+](=O)[O-])c1	u	n	n	n	26µM	x
CCC1CCCCN1C(=O)CSc1nnc(-c2ccc(OC)cc2)o1 (centres undefined)	n	u	n	n	21µM	n
COc1cc(NC(=O)COc2ccc(Cl)cc2)ccc1NC(=O)C(C)C	n	u	n	n	u	n

Source: PubChem
